High-throughput results deposited in PubChem BioAssay by National Center for Advancing Translational Sciences (NCATS).
D2 antag: antagonizes the human D2 dopamine receptor. P14416. HEK293 TREx D2 cells, calcium flux, dopamine EC80. inhibition, % at 10 µM. 340,000 compounds, 2% hits. AID 485344; in the data active = inhibition above about 30%; inactive = below that, where a call was filed; also: 0% is about no effect
Target sequence (P14416 whole entry, looked up): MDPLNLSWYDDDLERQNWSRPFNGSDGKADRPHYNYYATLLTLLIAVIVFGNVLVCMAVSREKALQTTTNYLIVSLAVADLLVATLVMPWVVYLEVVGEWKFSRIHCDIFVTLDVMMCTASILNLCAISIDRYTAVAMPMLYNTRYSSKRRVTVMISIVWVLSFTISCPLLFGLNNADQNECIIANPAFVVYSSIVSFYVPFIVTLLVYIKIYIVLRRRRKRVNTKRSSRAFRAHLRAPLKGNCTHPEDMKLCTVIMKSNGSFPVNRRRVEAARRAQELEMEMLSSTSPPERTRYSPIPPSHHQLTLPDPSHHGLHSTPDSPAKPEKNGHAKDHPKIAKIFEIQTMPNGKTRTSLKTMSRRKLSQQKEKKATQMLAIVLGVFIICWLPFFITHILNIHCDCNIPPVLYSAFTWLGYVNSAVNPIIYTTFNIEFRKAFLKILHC
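Measurement of antagonist activity uses fluorescent calcium dye in inducible HEK293 T-REx D2 cells: 10 s baseline, compound addition with 180 s read, EC80 dopamine addition with a further 180 s read.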
D2 PAM-1: D2 dopamine receptor (human) potentiation; P14416; HEK293 T-REx D2, calcium flux, EC20 dopamine potentiation; potentiation, % at 10 µM; 340,000 compounds, 0.34% hits; AID 485347;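 active = potentiation over 3 SD above the plate norm, cut at about 30% in these data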; also: 0% is about no effect
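Cells plated with tetracycline inducer and held overnight at 30 C; calcium dye loaded 30–90 min at room temperature; baseline taken, compound added and read 180 s; EC20 dopamine then added and read 180 s.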
D2 ag-1: human D2 receptor agonism in beta-arrestin assay; P14416; DiscoveRx PathHunter D2 beta-arrestin, luminescence, 90 min; 100% = 57 uM dopamine signal; activation, % (concentration not given with the values); 360,000 compounds, 0.084% hits; AID 624465; in the data active = activation above about 40%; inconclusive = between about 15% and that limit
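Agonist mode: compounds alone added to overnight-plated D2 PathHunter cells for 90 min at 37 C, with 57 uM final dopamine (EC100) defining full response. Beta-arrestin recruitment detected by chemiluminescent reagent, read after 1 h at ambient temperature.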
D2 PAM-2: potentiates the human D2 dopamine receptor allosterically; DiscoveRx D2 beta-arrestin cells, luminescence, 90 min; 100% = 57 uM dopamine signal; potentiation, % (concentration not given with the values); 360,000 compounds, 0.23% hits; AID 624464; in the data active = potentiation above about 50%; inconclusive = mostly about 30% to 49%
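PathHunter D2 cells, attached overnight at 37 deg C, received compound in DMSO plus dopamine at EC20 (50 nM final) for 90 min at 37 deg C. Beta-arrestin recruitment was read as luminescence after 1 h with detection reagent at ambient temperature.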
D2 ag-2: D2 dopamine receptor (human) agonism; P14416; HEK293 T-REx D2 cells, calcium flux agonist mode; activation, % at 2 µM; 340,000 compounds, 0.53% hits;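 active = activation over 3 SD above normal in the single-dose calcium agonist read, cut at about 30% in these data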; also: 0% is about no effect
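HEK293 Trex D2 cells, tetracycline-induced, o/n 30 C 5% CO2; no-wash Ca dye, RT 30–90 min; 10-cycle baseline, 23 nl cpd added, kinetic Ca read 180 s; agonist hits = positive Ca response.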
* hit, by the source's call; ? = inconclusive; . = no result shown. Most compounds without a hit are left out; they make up all but 2.4% or so of the library.

SMILES | D2 antag | D2 PAM-1 | D2 ag-1 | D2 PAM-2 | D2 ag-2
CCC12CN3CC(CC)(CN(C1)C3c1c(C)[nH]c(=O)[nH]c1=O)C2=O (centres undefined) | . | 5 | . | . | 0
COc1cccc(C(c2nnnn2-c2ccc3c(c2)OCCO3)N2CCC(n3c(=O)[nH]c4ccccc43)CC2)c1OC (centres undefined) | . | . | 4 | ? | .
Cc1ccc(OCC(=O)Nc2ccc(Cl)cc2C(=O)c2ccccc2)cc1C | . | -6 | . | . | .
O=C(COc1ccccc1F)N1CCN(Cc2cc(=O)n3nc(-c4ccccc4Cl)sc3n2)CC1 | . | 8 | . | . | 0
CCc1ccc(OCC(=O)N2CCN(CCc3ccccn3)CC2)cc1 | . | -23 | . | . | 1
O=c1[nH]c2ccccc2n1C1CCN(C(c2cc3ccccc3o2)c2nnnn2Cc2ccccc2)CC1 (centres undefined) | . | . | 2 | 58* | .
CCc1ccc(OCC(=O)N2CCN(CCc3ccncc3)CC2)cc1 | . | 19 | . | . | .
Cc1cccc(CN2C(=O)CN=C(c3ccccc3Cl)c3cc(Cl)ccc32)c1 | . | -10 | . | . | .
COc1ccccc1N1CCN(Cc2ccc(Cl)cc2Cl)CC1 | 35* | -30 | 0 | -35 | -2
Oc1ccc(Cl)cc1CN1CCN(Cc2ccccc2)CC1 | 32* | -24 | -2 | -41 | -1
CN1CC[C@@]23CCCC[C@@H]2[C@@H]1Cc1ccc(O)cc13 | . | . | -5 | 2 | .
Cc1ccsc1C(=O)C1CCCN(Cc2cc(C(C)C)n[nH]2)C1 (centres undefined) | 80* | -32 | 0 | -16 | -1
C#CC1(O)CCC2C3CCC4=C/C(=N/OCC(=O)NCC(=O)NC(C(=O)O)C(C)C)CC[C@]4(C)C3CC[C@@]21C (some centres undefined) | 60* | -9 | 1 | -5 | 1
CCOc1ccc(CN(CCc2ccc3c(c2)OCO3)Cc2ccc(OC)c(Br)c2)cc1 | . | -19 | . | . | 25
NS(=O)(=O)OC(CCc1ccccc1)C(Cl)(Cl)Cl (centres undefined) | 38* | 7 | 1 | 0 | 2
COc1ccc(CN2CCN(Cc3ccccc3OC)CC2)cc1 | -5 | 1 | -3 | -22 | 0
Cn1c(=O)n(C)c2cc(CNCCc3ccc(F)cc3)ccc21 | . | -10 | . | . | 2
CCN(CC)c1ccc(/C=N/c2sc3c(c2C#N)C2CCN3CC2)c(O)c1 | 17 | 9 | -8 | -35 | 34*
Cn1c(=O)n(C)c2cc(CNCCc3ccccc3)ccc21 | . | . | . | . | 3
CC(=O)O[C@@]12CO[C@@H]1C[C@H](OC1OCC(O)C(O)C1O)[C@@]1(C)C(=O)[C@H](O)C3=C(C)[C@@H](OC(=O)[C@H](O)[C@@H](NC(=O)c4ccccc4)c4ccccc4)C[C@@](O)([C@@H](OC(=O)c4ccccc4)C12)C3(C)C (some centres undefined) | 38* | 7 | 8 | 5 | 0
CN1/C(=C\C=C2C(=O)NC(=O)NC2=O)C(C)(C)c2ccccc21 | -14 | . | -4 | 1 | 50*
O=C(CNC(=O)c1cccc(Cl)c1)Nc1ccc(Br)cc1C(=O)c1ccccc1 | 9 | -11 | 1 | -20 | 1
O=C(COc1ccccc1Cl)N1CCN(CCc2ccncc2)CC1 | . | 19 | . | . | -1
CCCc1ccc(OCC(=O)Nc2ccc(Cl)cc2C(=O)c2ccccc2)cc1 | . | 0 | . | . | -1
Cc1ccc2c(c1)C1CN(C)CCC1N2C(=O)/C=C/c1ccc2c(c1)OCO2 (centres undefined) | 21 | -10 | -2 | -11 | 0
SMILES | D2 antag | D2 PAM-1 | D2 ag-1 | D2 PAM-2 | D2 ag-2
COc1ccc(C)cc1NC(=O)N(Cc1ccc2c(c1)OCO2)C1CCN(Cc2ccccc2)CC1 | . | -7 | . | . | 0
Cn1cc(C(=O)OCC(=O)NC2CCCCC2)c2ccccc21 | 39* | 3 | -6 | -1 | 0
O=c1c2ccccc2nc(-c2ccco2)n1-c1nccs1 | 30* | 0 | -3 | -5 | 1
Cc1cccc(CN2CCN(c3ccc(Cl)cc3)CC2)c1 | 34* | -18 | -6 | -7 | -6
N#CC(C#N)=Cc1ccc(O)c(O)c1 | -22 | 9 | -4 | -5 | 1
O=C(Nc1ccc2c(c1)OCO2)c1cccn(Cc2cccc([N+](=O)[O-])c2)c1=O | . | -4 | . | . | 5
COc1cccc(/C=C/c2nc3ccccc3c(=O)n2-c2ccc(Cl)cc2)c1OC | . | 17 | . | . | 1
Cc1cccc(-n2c(/C=C/c3cn(C)c4ccccc34)nc3ccccc3c2=O)c1 | . | -4 | . | . | 0
CCc1ccccc1NC(=O)c1cccn(Cc2ccccc2F)c1=O | . | -1 | . | . | 1
O=c1[nH]c2ccccc2n1C1CCN(C(c2ccccc2OC(F)(F)F)c2nnnn2-c2ccc3c(c2)OCCO3)CC1 (centres undefined) | . | . | 10 | 61* | .
C/C(=N\Nc1ccccc1)c1c(O)n(Cc2ccccc2)c(=O)[nH]c1=O | -10 | 8 | 11 | 57* | -1
Cc1ccc(C)c(-n2c(C)nc3ccccc3c2=O)c1 | 0 | -19 | -3 | -15 | 0
CCCCOCCCn1c(N)c(C(=O)OC(C)COC)c2nc3ccccc3nc21 (centres undefined) | -13 | -2 | -8 | -29 | -2
COc1cccc(CN2CC=C(c3ccc(F)cc3)CC2)c1 | 72* | -23 | 1 | -12 | 3
Clc1cccc(N2CCNCC2)c1Cl | 35* | -26 | -1 | -4 | 2
CNCCc1c[nH]c2ccc(O)cc12 | . | . | 55* | ? | .
CN1CCc2cccc(Cl)c2CC1 | 53* | -18 | -1 | -32 | 1
CCCCCCN1CCN(c2ccc(Cl)cc2)CC1 | 51* | -27 | 5 | -23 | 0
Cc1cc(O)c(CN2CCN(c3ccccc3)CC2)cc1C | 49* | -34 | -2 | -31 | 6
COc1ccc(OC)c(CN2CCCC(C(=O)c3sccc3C)C2)c1 (centres undefined) | 51* | -25 | -4 | -26 | 0
COc1ccc2[nH]cc(CCN)c2c1 | -4 | -4 | 5 | -48 | 34*
CC1=NN=C(c2ccc(N)cc2)c2cc3c(cc2C1)OCO3 | -1 | -1 | 70* | 28 | 1
O=c1c2ccccc2nc(/C=C\c2cccc(Br)c2)n1-c1ccc(O)cc1 | . | 6 | . | . | 1
Cc1ccc(-n2c(/C=C/c3cccs3)nc3ccccc3c2=O)cc1C | . | 7 | . | . | .
CC(C)N1CC=C(c2c[nH]c3ccccc23)CC1 | . | . | -1 | -39 | .
O=C1CN=C(c2ccccc2)c2cc(Cl)ccc2N1 | . | . | -1 | -9 | .
Cc1cccc2sc(NC(=O)c3cccn(Cc4ccccc4)c3=O)nc12 | . | 9 | . | . | 2
N#Cc1cccc(NC(=O)c2sc3nc4c(cc3c2N)N2CCC4CC2)c1 | . | 2 | . | . | 0
